Experimental data published in PubChem BioAssay (Tox21).
Results filed as inconclusive are left out. Activity calls are given as the source filed them. Unless noted, calls follow the shape of the dose curve; as a rule, active = well fitted curve in the direction sought with a large enough effect in the repeat runs; inconclusive = weak or mixed curves; inactive = no such curve, though single readings can be large; an effect the other way counts as inactive or inconclusive.

Experiments:
[1] = qHTS assay to test for compound auto fluorescence at 535 nm (green) in HEK293 cells (AID 720680)
[2] = qHTS assay to test for compound auto fluorescence at 460 nm (blue) in HEK293 cell free culture (AID 720681)
How it was run: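 Test compounds were pinned into cell-free culture medium (DMEM with 10% FBS) and fluorescence was read directly at Ex/Em 405/460 nm. Signals were expressed as fluorescence equivalents of triamterene, with DMSO vehicle as control.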

[3] = qHTS assay to test for compound auto fluorescence at 535 nm (green) in HEK293 cell free culture (AID 720682)
How it was run: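 Each library compound, or DMSO control, is added by pintool to medium alone, comprising DMEM and 10% FBS. Emission at 535 nm following 485 nm excitation is quantified against fluorescein.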

[4] = qHTS assay to test for compound auto fluorescence at 590 nm (red) in HEK293 cell free culture (AID 720683)
How it was run: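 Tox21 10K library compounds were pinned into cell-free DMEM with 10% FBS and fluorescence was read at excitation 540 nm. Activity is expressed as Rose Bengal sodium equivalency.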

[5] = qHTS assay to test for compound auto fluorescence at 590 nm (red) in HepG2 cell free culture (AID 720684)
How it was run: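 Readout: intrinsic compound fluorescence at 590 nm emission after 540 nm excitation, scaled to Rose Bengal sodium. Matrix was cell-free MEM with 10% FBS; DMSO vehicle wells served as control.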

[6] = qHTS assay to test for compound auto fluorescence at 460 nm (blue) in HepG2 cell free culture (AID 720685)
How it was run: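 Cell-free plates of MEM plus 10% FBS received 23 nL compound or DMSO vehicle; blue-channel (405/460 nm) intensity scored against triamterene as reference fluorophore.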

[7] = qHTS assay to test for compound auto fluorescence at 535 nm (green) in HepG2 cell free culture (AID 720686)
[8] = qHTS assay to test for compound auto fluorescence at 460 nm (blue) in HepG2 cells (AID 720687)
How it was run: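 Cells (2,000/well in MEM with 10% FBS) attached overnight at 37 C, then were exposed to compound or DMSO for 1 hr at 37 C, 5% CO2. Fluorescence read at Ex/Em 405/460 nm, expressed as triamterene-equivalent signal.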

[9] = target: Glucocorticoid receptor (Homo sapiens) (UniProt P04150); test: qHTS assay to identify small molecule agonists of the glucocorticoid receptor (GR) signaling pathway (AID 720691; active = well fitted activation curve with a large enough effect in the signal ratio in the repeat runs, not every such curve was filed as active; the % refers to the signal ratio)
Sequence of Glucocorticoid receptor (Homo sapiens) (P04150 whole entry, looked up): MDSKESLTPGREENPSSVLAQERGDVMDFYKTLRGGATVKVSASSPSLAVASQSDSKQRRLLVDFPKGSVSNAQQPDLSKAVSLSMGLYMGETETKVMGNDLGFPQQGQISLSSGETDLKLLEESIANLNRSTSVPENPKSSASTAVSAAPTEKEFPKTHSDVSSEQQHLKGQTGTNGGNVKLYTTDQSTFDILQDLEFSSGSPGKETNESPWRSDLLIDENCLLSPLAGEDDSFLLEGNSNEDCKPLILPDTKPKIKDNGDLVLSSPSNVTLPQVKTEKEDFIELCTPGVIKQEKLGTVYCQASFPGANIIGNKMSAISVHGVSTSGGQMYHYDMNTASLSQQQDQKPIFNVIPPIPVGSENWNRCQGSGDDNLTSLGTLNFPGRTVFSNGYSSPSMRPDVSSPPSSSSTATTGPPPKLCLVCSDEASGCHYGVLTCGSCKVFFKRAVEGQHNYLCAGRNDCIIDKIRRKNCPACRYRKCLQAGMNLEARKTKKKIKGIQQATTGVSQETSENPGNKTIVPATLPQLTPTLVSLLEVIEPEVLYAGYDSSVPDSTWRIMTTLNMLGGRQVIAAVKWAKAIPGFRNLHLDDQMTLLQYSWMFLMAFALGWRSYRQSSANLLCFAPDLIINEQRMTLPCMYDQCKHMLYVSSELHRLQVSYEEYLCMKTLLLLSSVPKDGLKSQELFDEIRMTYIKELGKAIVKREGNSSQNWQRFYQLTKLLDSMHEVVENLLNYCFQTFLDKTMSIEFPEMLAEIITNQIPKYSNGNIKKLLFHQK
How it was run: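 Compounds in DMSO, alongside positive controls, were added to GR-bla HeLa reporter cells and incubated 18 h at 37 C; GRE-driven beta-lactamase was detected by fluorescence after 2 h with FRET substrate at room temperature.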

[10] = target: Glucocorticoid receptor (Homo sapiens) (UniProt P04150); test: qHTS assay to identify small molecule antagonists of the glucocorticoid receptor (GR) signaling pathway (AID 720692; active = well fitted inhibition curve with a large enough effect in the signal ratio in the repeat runs, not every such curve was filed as active; the % refers to the signal ratio)
How it was run: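 In a 1536-well cell format, compounds were added 4 h after seeding GR-bla HeLa cells, together with dexamethasone at 5 nM final; reporter activity was measured by FRET-substrate fluorescence following 18 h at 37 C.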

[11] = qHTS assay to identify small molecule antagonists of the glucocorticoid receptor (GR) signaling pathway - cell viability counter screen (AID 720693); also: nearly all actives have a fitted effect of over 55% in size
[12] = qHTS assay for identifying genotoxic compounds that show differential cytotoxicity against isogenic chicken DT40 cell lines with known DNA damage response pathways - wild type cell line (AID 743012); also: nearly all actives have a fitted effect of over 60% in size
How it was run: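 Viability of DNA repair-proficient chicken DT40 cells was assessed by CellTiter-Glo luminescence following 40 h compound exposure at 37 C/5% CO2.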

[13] = qHTS assay for identifying genotoxic compounds that show differential cytotoxicity against isogenic chicken DT40 cell lines with known DNA damage response pathways - Rad54/Ku70 mutant cell line (AID 743015); also: nearly all actives have a fitted effect of over 60% in size
[14] = qHTS assay to identify small molecule antagonists of the androgen receptor (AR) signaling pathway - cell viability counter screen (AID 743033; also: nearly all actives have a fitted effect of over 45% in size)
[15] = qHTS assay to identify small molecule antagonists of the androgen receptor (AR) signaling pathway using the MDA cell line - cell viability counter screen (AID 743041; also: nearly all actives have a fitted effect of over 45% in size)
How it was run: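 qHTS viability read-out; MDA-kb2 AR-luc; R1881-stimulated; 16 h exposure at 37C, 0% CO2; CellTiter-Fluor, 30 min; fluorescence intensity.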

[16] = qHTS assay to identify small molecule antagonists of the thyroid receptor (TR) signaling pathway - cell viability counter screen (AID 743064); also: nearly all actives have a fitted effect of over 50% in size
How it was run: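 CellTiter-Fluor readout, 30 min at 37 °C/5% CO2, following 23.5 h incubation of GH3.TRE-Luc cells with test compound and 1 nM T3 (final).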

[17] = qHTS assay for identifying genotoxic compounds that show differential cytotoxicity against isogenic chicken DT40 cell lines with known DNA damage response pathways - Rev3 mutant cell line (AID 743014); also: nearly all actives have a fitted effect of over 55% in size
[18] = target: Androgen receptor (Homo sapiens) (UniProt P10275); test: qHTS assay to identify small molecule antagonists of the androgen receptor (AR) signaling pathway (AID 743035; active = well fitted inhibition curve with a large enough effect in the signal ratio in the repeat runs, not every such curve was filed as active; the % refers to the signal ratio)
Sequence of Androgen receptor (Homo sapiens) (P10275 whole entry, looked up): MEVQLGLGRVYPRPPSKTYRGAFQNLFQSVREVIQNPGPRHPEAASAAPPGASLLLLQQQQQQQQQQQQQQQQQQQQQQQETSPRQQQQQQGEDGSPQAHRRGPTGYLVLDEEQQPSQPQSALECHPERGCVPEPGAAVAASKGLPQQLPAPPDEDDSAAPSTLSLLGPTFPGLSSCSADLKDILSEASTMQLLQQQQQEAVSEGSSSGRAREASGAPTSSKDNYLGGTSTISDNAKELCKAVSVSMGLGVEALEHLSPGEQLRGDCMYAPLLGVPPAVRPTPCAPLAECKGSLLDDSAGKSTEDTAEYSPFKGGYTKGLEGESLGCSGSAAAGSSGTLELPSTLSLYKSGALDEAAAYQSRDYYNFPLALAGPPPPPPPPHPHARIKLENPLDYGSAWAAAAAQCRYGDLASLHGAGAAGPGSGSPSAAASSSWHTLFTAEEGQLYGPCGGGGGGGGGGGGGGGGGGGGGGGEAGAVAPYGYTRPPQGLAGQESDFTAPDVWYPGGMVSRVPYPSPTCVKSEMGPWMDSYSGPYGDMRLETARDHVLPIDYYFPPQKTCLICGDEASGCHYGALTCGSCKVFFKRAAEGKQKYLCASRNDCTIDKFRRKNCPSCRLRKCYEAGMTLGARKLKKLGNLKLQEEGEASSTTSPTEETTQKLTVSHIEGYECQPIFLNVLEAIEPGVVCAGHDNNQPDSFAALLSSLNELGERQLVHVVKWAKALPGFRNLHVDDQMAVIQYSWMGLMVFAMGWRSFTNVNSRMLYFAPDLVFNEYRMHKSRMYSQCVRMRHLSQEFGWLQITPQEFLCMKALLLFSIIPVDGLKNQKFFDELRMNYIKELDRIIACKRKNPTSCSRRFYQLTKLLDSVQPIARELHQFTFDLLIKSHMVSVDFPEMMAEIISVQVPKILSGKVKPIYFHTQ
How it was run: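 Reporter HEK293 cells were exposed to compounds and R1881 overnight (16 h, 37C); beta-lactamase activity was then quantified by FRET fluorescence.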

[19] = target: Androgen receptor (Homo sapiens) (UniProt P10275); test: qHTS assay to identify small molecule agonists of the androgen receptor (AR) signaling pathway using the MDA cell line (AID 743040; also: nearly all actives have a fitted effect of over 20% in size)
How it was run: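 Agonist activity is measured as luciferase luminescence in human MDA-kb2 cells whose MMTV reporter responds to both AR and GR. Compounds in DMSO incubate 16 h at 37C, 0% CO2, and ONE-Glo is read after 30 min.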

[20] = target: Androgen receptor (Homo sapiens) (UniProt P10275); test: qHTS assay to identify small molecule antagonists of the androgen receptor (AR) signaling pathway using the MDA cell line (AID 743042; also: nearly all actives have a fitted effect of over 55% in size)
How it was run: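 MDA-kb2 cells (human breast carcinoma, stably carrying an MMTV-luciferase reporter responsive to AR and GR) were plated at 3,000 cells/well and preincubated 5 hr at 37C, then given compound plus R1881 agonist for 16 h. ONE-Glo luminescence was read.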
% is scaled to controls: 0 for no effect and ±100 for the full control effect.

CN(C)C(=O)Oc1cccc([N+](C)(C)C)c1
inactive: outcome [1] | outcome [2] | outcome [3] | outcome [4] | outcome [5] | outcome [6] | outcome [7] | outcome [8] | Potency [9] | Potency [10] | outcome [11] | Potency [12] | Potency [13] | outcome [14] | Potency [15] | Potency [16]

Clc1cc(Cl)cc(Cl)c1
inactive: outcome [1] | outcome [2] | outcome [3] | outcome [4] | outcome [5] | outcome [6] | outcome [7] | outcome [8] | Potency [9] | Potency [10] | outcome [11] | Potency [12] | Potency [17] | Potency [13] | outcome [14] | Potency [15] | Potency [16]

O=S(=O)(O)c1cccc2c(S(=O)(=O)O)cccc12
inactive: outcome [1] | outcome [2] | outcome [3] | outcome [4] | outcome [5] | outcome [6] | outcome [7] | outcome [8] | Potency [9] | Potency [10] | outcome [11] | Potency [12] | Potency [17] | Potency [13] | outcome [14] | Potency [15]

CC(C)(CCC(=O)O)C(=O)O
inactive: outcome [1] | outcome [2] | outcome [3] | outcome [4] | outcome [5] | outcome [6] | outcome [7] | outcome [8] | Potency [9] | Potency [10] | outcome [11] | Potency [12] | Potency [17] | Potency [13] | outcome [14] | Potency [16]

CCCCc1nc(Cl)c(CO)n1Cc1ccc(-c2ccccc2-c2nn[nH]n2)cc1
inactive: outcome [1] | outcome [2] | outcome [3] | outcome [4] | outcome [5] | outcome [6] | outcome [7] | outcome [8] | Potency [9] | Potency [10] | outcome [11] | Potency [12] | Potency [17] | Potency [13] | Potency [15]

Cc1cccc(C)c1NC(=O)CC12CCCN1CCC2
inactive: outcome [1] | outcome [2] | outcome [3] | outcome [4] | outcome [5] | outcome [6] | outcome [7] | outcome [8] | Potency [9] | Potency [10] | outcome [11] | Potency [12] | Potency [17] | Potency [13] | Potency [15] | Potency [16]

COc1ccnc(CS(=O)c2nc3cc(OC(F)F)ccc3[nH]2)c1OC (stereo unspecified)
inactive: outcome [1] | outcome [2] | outcome [3] | outcome [4] | outcome [5] | outcome [6] | outcome [7] | outcome [8] | Potency [9] | Potency [10] | outcome [11] | Potency [12] | Potency [13] | outcome [14] | Potency [15] | Potency [16]

CC(C)(C)OC(=O)c1cccc(N)c1
inactive: outcome [1] | outcome [2] | outcome [3] | outcome [4] | outcome [5] | outcome [6] | outcome [7] | outcome [8] | Potency [9] | Potency [10] | outcome [11] | Potency [12] | Potency [13] | outcome [14] | Potency [15] | Potency [16]

C[C@@H]1CCC[C@H](C)N1
inactive: fluorescence, % of fluorescein [1] -0.0078% [at 18.6 µM] | fluorescence, % of fluorescent control [2] -0.0158% [at 18.6 µM] | activity change [3] 0.0087% [at 18.6 µM] | fluorescence, % of fluorescent control [4] -0.545% [at 18.6 µM] | fluorescence, % of Rose Bengal [5] 0.0262% [at 18.6 µM] | fluorescence, % of fluorescent control [6] -0.0314% [at 18.6 µM] | fluorescence, % of fluorescein control [7] -0.001% [at 18.6 µM] | fluorescence, % of fluorescent control [8] 0.0179% [at 18.6 µM] | Potency [9] | Potency [10] | outcome [11] | Potency [12] | Potency [17] | Potency [13] | outcome [14] | Potency [15]

COCCOC[C@H](CC1(C(=O)NC2CCC(C(=O)O)CC2)CCCC1)C(=O)Oc1ccc2c(c1)CCC2 (stereo partly specified)
inactive: outcome [1] | outcome [2] | outcome [3] | outcome [4] | outcome [5] | outcome [6] | outcome [7] | outcome [8] | Potency [9] | Potency [10] | outcome [11] | Potency [12] | Potency [17] | Potency [13] | outcome [14] | Potency [18] | Potency [19] | Potency [15] | outcome [20]

CCC(C(=O)NC(=O)NC(C)=O)c1ccccc1 (stereo unspecified)
inactive: outcome [1] | outcome [2] | outcome [3] | outcome [4] | outcome [5] | outcome [6] | outcome [7] | outcome [8] | Potency [9] | Potency [10] | outcome [11] | Potency [12] | Potency [17] | Potency [13] | outcome [14] | Potency [15] | Potency [16]

[O-][n+]1cccc(CO)c1
inactive: outcome [1] | outcome [2] | outcome [3] | outcome [4] | outcome [5] | outcome [6] | outcome [7] | outcome [8] | Potency [9] | Potency [10] | outcome [11] | Potency [12] | Potency [17] | Potency [13] | outcome [14] | Potency [15] | Potency [16]

CCCCCCCCCCCCCCCCCCO
inactive: outcome [1] | outcome [2] | outcome [3] | outcome [4] | outcome [5] | outcome [6] | outcome [7] | outcome [8] | Potency [9] | Potency [10] | outcome [11] | Potency [12] | Potency [13] | outcome [14]

CCCOC(=O)CC
inactive: outcome [1] | outcome [2] | outcome [3] | outcome [4] | outcome [5] | outcome [6] | outcome [7] | outcome [8] | Potency [9] | Potency [10] | outcome [11] | Potency [12] | Potency [17] | Potency [13] | outcome [14] | Potency [18] | Potency [19] | Potency [15] | outcome [20] | Potency [16]
